Common to all, as to assay: NCI-60 one-dose screen, 48 h (100 = growth as untreated, 0 = no growth, -100 = all killed)
Settings in all cases: 10 µM unless noted

For assay [1], the system named is HCT-15 colon.
Assay [2] deals with HT29 colon.
Assay [3] concerns SNB-75 CNS.
Assay [4] deals with SNB-19 CNS.
Assay [5] has as its system U251 CNS.
Assay [6] has as its system PC-3 prostate.
The subject of assay [7] is SK-MEL-5 melanoma.
In assay [8] the test system is LOX IMVI melanoma.
Assay [9] has as its system SK-MEL-28 melanoma.
Assay [10] deals with SK-MEL-2 melanoma.
Assay [11] deals with EKVX NSCLC.
Assay [12] concerns SN12C renal.
Assay [13] has as its system UO-31 renal.
For assay [14], the system named is TK-10 renal.
For assay [15], the system named is ACHN renal.
For assay [16], the system named is CAKI-1 renal.
Assay [17] relates to CCRF-CEM leukemia.
Assay [18] has as its system MOLT-4 leukemia.
Assay [19] relates to UACC-62 melanoma.
Assay [20] concerns A498 renal.

Results on ten molecules are retold here after PubChem BioAssay (NCI).

SMILES strings stand for the structures. About 83,000 compounds went through this panel and 20% of them were active in at least one assay; those are over-represented in the sample as a whole.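 Assay: single dose, 48 h. Readout: percent growth (0 = no net growth; negative = cell death). Active: <10.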 A number with no mark means an inactive call. Active and inactive are the calls of the source.

Turning to `N#CC(C#N)=Cc1cc2ccccc2nc1Oc1ccc(C(F)(F)F)cc1`, the growth in [1] is 85.1%; in [2], 100%; in assay [3] it was 84.2%; in [4], 93.2%; in assay [5] it was 91.2%; in assay [6], 51.5%. The growth is 94.7% in [7]; 76.4% in assay [8]; 104% in assay [9]; 103% in assay [10]; 84.1% in assay [11]; 91.9% in [12]. Also, the growth in assay [13] was 43.8%; in assay [14] it was 114%; in [15], 88.7%; in [16], 67.7%; in assay [17], 0.288% (active); in assay [18], 54.8%.

Turning to `CN1CCN(C(=O)[C@]23CCC(C)(C)C[C@H]2C2=CC[C@@H]4[C@@]5(C)C/C(=C/c6cccnc6)C(=O)C(C)(C)[C@@H]5CC[C@@]4(C)[C@]2(C)CC3)CC1`, the growth in assay [1] is 41.4%; in [2] it was 33.1%; in [3] it was 82.1%; in assay [4], 65.4%; in assay [5] it was 44.7%; in assay [6] it was 19.1%. Also, the growth was 49.8% in assay [7]; 68.5% in assay [8]; 77.9% in assay [9]; 81.5% in assay [10]; 78.8% in assay [11]; 57.8% in assay [12]. The growth in assay [13] is 38.6%; in assay [14], 89.5%; in assay [15], 66%; in [17], 33.3%; in [18] it was 20.5%.

On to `COc1ccc(/C=C/c2nc(Nc3ccc(S(=O)(=O)Nc4nc(C)cc(C)n4)cc3)c3ccccc3n2)cc1`, for which the growth in [1] was 50.5%; in assay [2], 62.2%; in assay [3], 85.7%; in assay [4], 75.6%; in assay [5], 69.7%; in [7], 61.1%. The growth is 20.8% in assay [19]; 26.3% in [8]; 87.4% in [9]; 75.2% in [10]; 72% in assay [11]; 76.8% in assay [12]. Also, the growth is 71.1% in assay [14]; 57.7% in assay [15]; 53.1% in assay [16]; 7.8% (active) in [20]; 61.5% in assay [17]; 65.7% in [18].

For the molecule `NS(=O)(=O)c1ccc(CCn2c(SCC(=O)c3ccc(Cl)cc3)nc3ccccc3c2=O)cc1`, the growth in [1] is 98.2%; in [2], 102%; in [3], 90.2%; in assay [4] it was 102%; in [5] it was 109%; in assay [7], 104%. Also, the growth in assay [19] was 98.9%; in assay [8] it was 96.8%; in assay [9], 113%; in assay [10] it was 107%; in assay [11] it was 98.9%; in assay [12], 101%. The growth is 84.5% in assay [13]; 97.2% in assay [14]; 99.9% in [15]; 99.2% in assay [20]; 97.8% in assay [17]; 97.6% in [18].

For the molecule `C#CCNC(=O)[C@H](Cc1ccccc1)NC(=O)[C@]12CC[C@@H](C(=C)C)[C@@H]1[C@H]1CC[C@@H]3[C@@]4(C)CCC(=O)C(C)(C)[C@@H]4CC[C@@]3(C)[C@]1(C)CC2`, the growth in assay [1] was 70.7%; in assay [2], 52.9%; in assay [3], 99.2%; in assay [4], 82.6%; in assay [5], 69.1%; in assay [7], 78.2%. In addition, the growth in [19] was 59.5%; in assay [8], 75.4%; in [9] it was 98.1%; in assay [10] it was 86.8%; in assay [11], 79%; in assay [12], 76%. Also, the growth is 54% in assay [13]; 65.3% in assay [14]; 75.7% in [15]; 55.4% in assay [16]; 65.1% in assay [17]; 46.3% in [18].

Regarding `O=C(Cc1ccc(/C=C/C(=O)c2ncc[nH]2)cc1)Nc1ccc(Cl)cc1`, the growth in [1] is -25% (active); in assay [2], 0.843% (active); in assay [3] it was 25.3%; in assay [4], 4.9% (active); in assay [5], -60.6% (active); in [7] it was 52.5%. Further, the growth in assay [19] is 41.2%; in assay [8] it was -37.1% (active); in assay [9], 67.9%; in [10] it was 94.9%; in assay [11] it was 65.2%; in assay [12] it was 7.28% (active). The growth was 2.84% (active) in assay [13]; 42.7% in assay [15]; 32.1% in assay [16]; -6.35% (active) in [17]; 5.1% (active) in assay [18].

In the case of `Cc1ccc(-n2cc(-c3ccccc3)c3c2N=NN2CCN=C32)cc1`, the growth in assay [1] was 101%; in assay [2], 110%; in [3] it was 72.1%; in assay [4] it was 92.2%; in [5], 99.1%; in assay [6] it was 86.4%. Further, the growth in [7] is 99.1%; in assay [8], 97.7%; in assay [9], 109%; in assay [10] it was 103%; in assay [11], 87.5%; in assay [12] it was 96%. Besides, the growth in [13] is 74.5%; in assay [14], 141%; in assay [15], 105%; in assay [16], 68.7%; in [17] it was 101%; in assay [18] it was 97.3%.

On to `CCc1c2c(nc3ccc(OCc4ccc(B(O)O)cc4)cc13)-c1cc3c(c(=O)n1C2)COC(=O)[C@]3(O)CC`, for which the growth is 18% in assay [1]; 3.65% (active) in assay [2]; -7.42% (active) in [3]; 8.1% (active) in [4]; -12% (active) in assay [5]; -67.5% (active) in assay [7]. Besides, the growth in assay [19] was -25.1% (active); in assay [8] it was -47.8% (active); in assay [9] it was 36%; in assay [10], 7.66% (active); in [11] it was 25.4%; in [12], 6.55% (active). Further, the growth in assay [13] was -15.8% (active); in assay [14], 27.5%; in assay [16] it was -21% (active); in [17] it was 4.37% (active); in assay [18] it was -5.64% (active).

Regarding `O=C1c2ccc3c4c(ccc(c24)C(=O)N1CCCNCc1ccccc1)C(=O)N(CCCNCc1ccccc1)C3=O`, the growth in assay [1] is -57.7% (active); in [2] it was -63.5% (active); in [3] it was -97.2% (active); in assay [4], -75.5% (active); in assay [5] it was -87.7% (active); in assay [7], -99.2% (active). Moreover, the growth in assay [19] was -71.1% (active); in [8], -75.6% (active); in [9], -95.9% (active); in assay [10], -82.9% (active); in assay [11], -39.2% (active); in assay [12], -88% (active). The growth in assay [13] was -48.6% (active); in [14], -84.2% (active); in assay [16], -19.6% (active); in assay [17], -30.5% (active); in assay [18] it was -32.3% (active).

Take `C/C(=N\NC(=O)CSc1nc2ccccc2c(=O)n1Cc1ccc(S(N)(=O)=O)cc1)c1ccc(F)cc1`: the growth in assay [1] is 96.9%; in assay [2] it was 94.7%; in assay [3], 98.5%; in assay [4], 102%; in assay [5] it was 103%; in [7] it was 105%. Besides, the growth in assay [19] was 102%; in assay [8], 97.6%; in assay [9], 117%; in assay [10] it was 111%; in [11] it was 90.9%; in [12], 101%. In addition, the growth is 84.5% in [13]; 102% in [14]; 105% in assay [15]; 95% in [16]; 106% in [17]; 107% in assay [18].
